About 2,600 (0.72%) of roughly 360,000 compounds were called active.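 Rule for the calls: active = inhibition of the luminescence signal of 40% or more relative to plate controls, in a single-dose primary screen at 18.75 µM; inactive = the rest.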 Only a selection was taken, and actives are over-represented in it overall.
Test: blockers of HIF-2a driven luciferase – luminescence, 786-0 RCC cells, primary screen (AID 624352)
Settings: 786-0 RCC cells HIF-2a reporter, overnight, at 18.8 µM, hits give high values

inhibition, active:
Cc1ccc(-c2cn3cc(C)ccc3n2)cc1 71.3%, O=C(O)CCn1c(O)c(C=C2N=c3ccccc3=N2)sc1=S 48.3%, Cc1ccc2nc(-c3ccc(Br)cc3)cn2c1 40.6%, O=C(CCCN1C(=O)/C(=C/c2ccccc2)SC1=S)Nc1ccc(O)cc1 46.2%, O=C(Nc1ccc2c(c1)OCCO2)C1CCCC1 41.3%, O=C(CCCN1C(=O)/C(=C\c2ccco2)SC1=S)Nc1cccc2ccccc12 56.3%, CCN1CCC(O)(/C=C/c2ccc(C)cc2)C(C(=O)/C=C/c2ccc(C)cc2)C1 (centres undefined) 66.8%, COc1ccc(-c2nc(-c3ccccc3)no2)c(OC)c1 58.9%, Cc1cc(Nc2cc(N3CCN(C)CC3)nc(Sc3ccc(NC(=O)C4CC4)cc3)n2)n[nH]1 52.1%, Cc1cc(C)nc(S/C=C/C(=O)c2ccccc2)n1 69.1%, CC1CCCCC1NC(=O)/C(C#N)=C/C=C/c1ccccc1[N+](=O)[O-] (centres undefined) 79.7%, Cc1[nH]c(=O)c(C(=O)/C=C/c2ccccc2)c2c1CCCC2 72.5%, CCCOc1ccc(C(=O)C(CCC(CNCC)C(=O)c2ccc(OCCC)cc2)CNCC)cc1 (centres undefined) 98.1%

inhibition, inactive:
CCC1Oc2ccccc2N(CC(=O)NCCCN2CCN(CC)CC2)C1=O (centres undefined) 4.83%, C[C@H]1Cn2cnc(C(=O)N[C@@H](Cc3c[nH]c4ccccc34)C(=O)OC(C)(C)C)c2C(=O)N1 -4.95%, Cc1sc2ccccc2c1CNC[C@H]1O[C@@H](n2ccc(=O)[nH]c2=O)[C@H](O)[C@@H]1O 11.7%, CNC(=O)NC(=O)C(C)N1CCN(C/C=C/c2ccccc2)CC1 (centres undefined) 16.3%, CCCN(CC(=O)Nc1ccccc1OC)C(=O)CCC(=O)c1ccc(F)cc1 -7.63%, CCc1ccc(-c2cc(C)no2)cc1S(=O)(=O)NCCc1ccc(S(N)(=O)=O)cc1 9.29%, COc1ccc(NC(=O)C2C3C=CC(C3)C2C(=O)NCc2ccccn2)c(OC)c1 (centres undefined) 10.9%, C=CCSc1nnc(N2C(=O)C(O)=C(C(=O)c3ccco3)C2c2ccc(F)cc2)s1 (centres undefined) -55.2%, CC(=O)OCc1cc(=O)n(C)c(=O)n1C -10.8%, COc1ccc(Br)cc1S(=O)(=O)N1CCN=C1C 13.2%, Cc1ccc(C(=O)N2CC(=O)Nc3ccccc32)o1 14.2%, O=C(COc1cccc(F)c1)Oc1ccc(C(=O)c2ccccc2)cc1 -3.52%, CCN(CC)CC(=O)Nc1sc2c(c1C(=O)c1ccccc1C)CCC2 31.1%, Cc1cc(C)c(NC(=O)c2oc3ccccc3c2COc2ccccc2)c(C)c1 1.23%, OC(c1ccccc1)c1nccn1Cc1ccccc1 (centres undefined) 6.44%, COc1ccc(NC(=O)CCCN2C(=O)C(c3ccccc3)Oc3cccnc32)cc1 (centres undefined) 0.775%, COc1ccc(S(=O)(=O)N2C[C@H]3CON(C)[C@H]3C[C@H]2c2cccc(Br)c2)cc1 6%, O=C(NC(=S)N1CCN(Cc2ccccc2)CC1)c1ccccc1 3.06%, CN1C(=O)c2ccc(NC(=O)C3CCCCC3)cc2C1=O -8.6%, O=C(COc1nsnc1N1CCOCC1)Nc1ccccc1Cl -40.8%, COc1ccc(C2=NO[C@@H]3C(=O)N(Cc4ccccc4)C(=O)[C@H]23)cc1OC 16.2%, Cc1ccc(CN(C(=O)c2sc3ccccc3c2Cl)C2CCS(=O)(=O)C2)cc1 (centres undefined) 32%, O=C(CNC(=O)c1cc(S(=O)(=O)N2CCOCC2)ccc1N1CCCC1)Nc1ccc(F)c(F)c1 3.34%, O=C(OC1CCOC1=O)c1cccc(S(=O)(=O)Nc2ccc(F)cc2)c1 (centres undefined) 14.8%, CCSc1sc(CC)cc1C=O 18.8%, O=[N+]([O-])c1ccc(CN2CC(N3CC=CC3)CS2(=O)=O)cc1 (centres undefined) 3.7%, O=C(Cc1cccc2ccccc12)NNC(=O)Nc1ccc(Cl)cc1 -196%, Cc1cccc(N2Cc3ccccc3C2=NC(=O)c2ccc(Cl)nc2)c1 -92.3%, COC(=O)c1c(NC(=O)C2CC(C)=C(C)CC2C(=O)O)sc2c1CCCCC2 (centres undefined) 16%, CCc1ccccc1NC(=O)/C(=C/c1ccccc1)c1ccccc1 2.55%, CC(C)OCCCNC(=S)N1CCC(C(=O)c2ccc3c(c2)OCCO3)CC1 -5.91%, O=C(NCCc1c[nH]c2ccc(Cl)cc12)c1ccc([N+](=O)[O-])cc1 -9.18%, COc1ccc2c(C)c(CCC(=O)NC3CC3)c(=O)oc2c1C -156%, COc1cc(OC)c(NS(=O)(=O)c2cn(C)cn2)cc1Cl 6.21%, COc1ccc(C(=O)NCC(c2ccco2)N2CCc3ccccc32)cc1OC (centres undefined) 23%, C[C@H](O)[C@@H]1C(=O)N2CCc3ccc(N4CCOCC4)cc3[C@@H]2C[C@@H]1N(C)C(=O)C(C)(C)C -9.89%, O=C(CNCc1ccc(Cl)cc1)Nc1cccc(C(=O)O)c1 2.72%, CN1C(=O)[C@H]2[C@@H](/C=C/c3ccccc3)N3C(=O)CN(Cc4ccc(-c5ccccc5)cc4)C(=O)[C@@]3(C)[C@H]2C1=O -8.21%, O=C(Cc1ccc(Cl)cc1)NCc1nc(-c2ccccc2)no1 8.68%, O=C(CC1SC(=Nc2ccccc2)N(Cc2ccccn2)C1=O)Nc1cccc(Cl)c1 (centres undefined) -84.7%, COC(=O)[C@H](CC(C)C)NC(=O)N1CCCCC1C (some centres undefined) 10.8%, CC(C)COc1ccc(C(=O)NNC(=O)CCC(=O)c2cccs2)cc1 -5.7%, O=C(COC(=O)CC1CC2CCC1C2)NC(=O)NC1CCCC1 (centres undefined) 11.3%, COc1cc(/C=C(/NC(=O)c2ccc(Cl)cc2Cl)C(=O)O)cc(OC)c1OC 12.9%, NC(c1csc(NC(=O)Nc2ccccc2Oc2ccccc2)n1)c1ccccc1Cl (centres undefined) 24.3%, C#CCNc1nc(C(C)C)nc2c1nnn2Cc1ccccc1F 4.59%

From PubChem BioAssay AID624352 (Sanford-Burnham Center for Chemical Genomics, 2012)
